Measured values reported in PubChem BioAssay (EPA / NIEHS).
“And” between values parts separate entries of the source, which are not always exact repeats. Identical values can stand only once. Records with an inconclusive call do not appear. A structure can be active in one record and inactive in another. The source made the active and inactive calls. Rule for the calls, unless noted: active = hit-call score of the fitted dose curve at least 0.9, where 1 is the maximum; inactive = score below 0.9.

Target: Estrogen receptor (Homo sapiens) (UniProt P03372)
Assay: ATG_ERa_TRANS: Attagene TRANS-FACTORIAL HepG2 Assay for human Estrogen Receptor alpha (ERa) (AID 2282970; active = hit-call score of the fitted dose curve at least 0.9, where 1 is the maximum)
Conditions: HepG2 Attagene TRANS ERa GAL4 reporter, mRNA
How it was run: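 Liver-derived HepG2 cells expressing chimeric nuclear receptor-Gal4 proteins from transient transfection were exposed for 24 hours. Gain of reporter mRNA signal versus DMSO, read by capillary electrophoresis of FAM-labelled PCR products, was recorded.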

Sequence of Estrogen receptor (Homo sapiens) (P03372 whole entry, looked up): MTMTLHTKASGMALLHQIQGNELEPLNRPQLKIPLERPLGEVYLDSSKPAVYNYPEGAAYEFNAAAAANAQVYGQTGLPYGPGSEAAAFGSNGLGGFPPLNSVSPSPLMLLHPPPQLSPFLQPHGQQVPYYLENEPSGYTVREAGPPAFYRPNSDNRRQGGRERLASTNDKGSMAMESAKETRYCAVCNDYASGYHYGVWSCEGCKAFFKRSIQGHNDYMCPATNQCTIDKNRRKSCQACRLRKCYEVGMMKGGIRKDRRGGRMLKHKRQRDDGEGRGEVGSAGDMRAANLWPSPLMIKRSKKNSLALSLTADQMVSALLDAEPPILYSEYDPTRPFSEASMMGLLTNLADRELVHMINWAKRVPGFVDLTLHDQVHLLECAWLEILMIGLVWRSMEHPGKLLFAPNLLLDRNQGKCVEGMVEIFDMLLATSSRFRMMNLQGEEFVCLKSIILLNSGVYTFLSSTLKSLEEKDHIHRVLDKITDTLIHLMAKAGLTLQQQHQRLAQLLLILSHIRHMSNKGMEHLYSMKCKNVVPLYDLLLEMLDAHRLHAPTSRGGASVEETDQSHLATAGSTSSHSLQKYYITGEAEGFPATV

SMILES | AC50 | outcome
CCC(C)c1cc([N+](=O)[O-])cc([N+](=O)[O-])c1O (centres undefined) | 0.807 µM (active) | 
c1cc2ccc3cccc4ccc(c1)c2c34 |  | inactive
Cc1ccccc1O |  | inactive
CC(C)(c1ccccc1)c1ccc(O)cc1 | 277 nM (active) [middle of 4 runs] | 
ClC(Cl)=C(c1ccc(Cl)cc1)c1ccc(Cl)cc1 | 12.2 µM (active) and 4.03 µM (active) and 3.46 µM (active) | inactive
O=C(O)C(F)(F)C(F)(F)C(F)(F)C(F)(F)C(F)(F)C(F)(F)C(F)(F)C(F)(F)C(F)(F)F | 25.4 µM (active) and 22.6 µM (active) and 17.2 µM (active) | 
OCC(O)CO | 85.1 µM (active) | 
Oc1c(Cl)c(Cl)c(Cl)c(Cl)c1Cl |  | inactive
N#Cc1ccc(N(CC(N)=O)CC(F)(F)F)cc1C(F)(F)F |  | inactive
CCOC(=O)C(O)(c1ccc(Cl)cc1)c1ccc(Cl)cc1 |  | inactive
Sc1ccccc1 | 27.1 µM (active) and 42.2 µM (active) | 
Clc1ccc(Cl)cc1 |  | inactive
Cc1cc(-c2ccc(N)c(C)c2)ccc1N | 8.74 µM (active) and 6.68 µM (active) | 
CCCCCCCCCc1ccc(O)cc1 | 5.66 µM (active) [middle of 4 runs] | 
CC(C)C(=O)OCC(C)(C)C(OC(=O)C(C)C)C(C)C (centres undefined) | 52.8 µM (active) | 
CC(C)(O)C(=O)Nc1ccc([N+](=O)[O-])c(C(F)(F)F)c1 |  | inactive
CCOP(=S)(OCC)SCSC(C)(C)C | 19.8 µM (active) and 13.2 µM (active) | 
O=C(O)C(F)(F)C(F)(F)C(F)(F)C(F)(F)C(F)(F)C(F)(F)C(F)(F)C(F)(F)F | 27.8 µM (active) and 71.8 µM (active) and 36.7 µM (active) | 
CC(c1ccc(O)cc1)(c1ccc(O)cc1)c1ccc(O)cc1 | 0.129 µM (active) | 
COc1ccc(O)c(C(C)(C)C)c1 | 31.5 µM (active) | 
O=S(=O)(O)C(F)(F)C(F)(F)C(F)(F)C(F)(F)C(F)(F)C(F)(F)F | 105 µM (active) | inactive
ClC1=C(Cl)[C@]2(Cl)[C@@H]3[C@H]4C[C@H]([C@@H]5O[C@H]45)[C@@H]3[C@@]1(Cl)C2(Cl)Cl |  | inactive
Nc1ccc(-c2ccc(N)cc2)cc1 | 38 µM (active) | 

Target: Steroid hormone receptor ERR1 (Homo sapiens) (UniProt P11474)
Assay: ATG_ERRa_TRANS: Attagene TRANS-FACTORIAL HepG2 Assay for human Estrogen-Related Receptor alpha (ERRa) (AID 2282971; active = hit-call score of the fitted dose curve at least 0.9, where 1 is the maximum)
Conditions: HepG2 Attagene TRANS reporter, ERRa transactivation
How it was run: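 Reporter transcript induction was quantified by RT-PCR and capillary electrophoresis of FAM-labelled, HpaI-cut products after 24 h treatment of HepG2 cells carrying transiently transfected GAL4-UAS reporter units and an exogenous ERRa-Gal4 fusion; activity scored as increase over DMSO.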

Sequence of Steroid hormone receptor ERR1 (Homo sapiens) (P11474 whole entry, looked up): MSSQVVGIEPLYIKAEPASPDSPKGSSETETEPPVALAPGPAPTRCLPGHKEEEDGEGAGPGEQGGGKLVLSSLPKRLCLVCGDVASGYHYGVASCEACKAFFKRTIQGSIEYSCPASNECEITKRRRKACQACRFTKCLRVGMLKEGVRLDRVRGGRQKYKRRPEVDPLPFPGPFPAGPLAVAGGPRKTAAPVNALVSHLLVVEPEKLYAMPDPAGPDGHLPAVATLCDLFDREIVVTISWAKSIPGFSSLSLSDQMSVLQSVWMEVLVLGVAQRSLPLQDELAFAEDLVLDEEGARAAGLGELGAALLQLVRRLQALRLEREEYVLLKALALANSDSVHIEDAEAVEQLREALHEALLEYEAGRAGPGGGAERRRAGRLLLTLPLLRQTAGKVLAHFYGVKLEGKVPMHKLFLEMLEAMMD

SMILES | outcome
c1cc2ccc3cccc4ccc(c1)c2c34 | inactive
O=C(O)C(F)(F)C(F)(F)C(F)(F)C(F)(F)C(F)(F)C(F)(F)C(F)(F)C(F)(F)C(F)(F)F | inactive
OCC(O)CO | inactive
Clc1ccc(C(c2ccccc2Cl)C(Cl)(Cl)Cl)cc1 (centres undefined) | inactive
CN(C)CCO | inactive
CC(C)(O)C(=O)Nc1ccc([N+](=O)[O-])c(C(F)(F)F)c1 | inactive
CC(c1ccc(O)cc1)(c1ccc(O)cc1)c1ccc(O)cc1 | inactive
ClC1=C(Cl)[C@]2(Cl)[C@@H]3[C@H]4C[C@H]([C@@H]5O[C@H]45)[C@@H]3[C@@]1(Cl)C2(Cl)Cl | inactive

Target: X-box-binding protein 1 (Homo sapiens) (UniProt P17861)
Assay: ATG_Xbp1_CIS: Attagene CIS-FACTORIAL HepG2 Assay for human X-box Binding Protein 1 (XBP1) (AID 2282972)
Conditions: HepG2 XBP1 cis-element reporter, Attagene multiplex; actives raise or lower the signal
How it was run: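 Reporter transcripts were quantified by RT-PCR with fluorescent primer extension and capillary electrophoresis after 24 h chemical exposure. Cells: transiently transfected HepG2 carrying cis-regulated reporter constructs; data fitted bidirectionally relative to DMSO.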

Sequence of X-box-binding protein 1 (Homo sapiens) (P17861 whole entry, looked up): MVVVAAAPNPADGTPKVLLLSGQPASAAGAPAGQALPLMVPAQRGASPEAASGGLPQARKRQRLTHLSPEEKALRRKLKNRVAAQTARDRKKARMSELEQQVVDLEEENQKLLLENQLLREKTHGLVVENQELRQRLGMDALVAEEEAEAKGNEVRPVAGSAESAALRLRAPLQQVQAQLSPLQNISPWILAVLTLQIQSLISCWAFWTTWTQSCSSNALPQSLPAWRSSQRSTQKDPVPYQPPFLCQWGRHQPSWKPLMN

SMILES | outcome | AC50
C[C@]12CCC(=O)C=C1CC[C@@H]1[C@@H]2CC[C@@]2(C)[C@H]1CC[C@]2(C)O | inactive | 
Cc1ccccc1CO[C@@H]1C[C@@]2(C(C)C)CC[C@]1(C)O2 | inactive | 
CCC(C)c1cc([N+](=O)[O-])cc([N+](=O)[O-])c1O (centres undefined) |  | 10.2 µM (active)
c1cc2ccc3cccc4ccc(c1)c2c34 | inactive | 
Cc1ccccc1O | inactive | 
CCC(=O)O[C@H]1CC[C@H]2[C@@H]3CCC4=CC(=O)CC[C@]4(C)[C@H]3CC[C@]12C |  | 141 µM (active) [middle of 4 runs]
CC(C)(c1ccccc1)c1ccc(O)cc1 | inactive | 52.7 µM (active) and 52.2 µM (active)
ClC(Cl)=C(c1ccc(Cl)cc1)c1ccc(Cl)cc1 | inactive | 150 µM (active)
O=C(O)C(F)(F)C(F)(F)C(F)(F)C(F)(F)C(F)(F)C(F)(F)C(F)(F)C(F)(F)C(F)(F)F | inactive | 50.8 µM (active) and 50 µM (active)
CO/C=C(/C(=O)OC)c1ccccc1COc1cccc(C(F)(F)F)n1 |  | 7.76 µM (active)
OCC(O)CO | inactive | 
Oc1c(Cl)c(Cl)c(Cl)c(Cl)c1Cl |  | 29.5 µM (active) and 19 µM (active) and 74.2 µM (active)
Clc1ccc(C(c2ccccc2Cl)C(Cl)(Cl)Cl)cc1 (centres undefined) | inactive | 70.5 µM (active) and 101 µM (active) and 46.4 µM (active)
N#Cc1ccc(N(CC(N)=O)CC(F)(F)F)cc1C(F)(F)F | inactive | 
Cc1ccccc1[N+](=O)[O-] | inactive | 
CCOC(=O)C(O)(c1ccc(Cl)cc1)c1ccc(Cl)cc1 | inactive | 
Sc1ccccc1 | inactive | 

SMILES | outcome | AC50
Clc1ccc(Cl)cc1 | inactive | 
CN(C)CCO | inactive | 
Cc1cc(-c2ccc(N)c(C)c2)ccc1N | inactive | 
CCCCCCCCCc1ccc(O)cc1 | inactive | 32.8 µM (active)
CC(C)C(=O)OCC(C)(C)C(OC(=O)C(C)C)C(C)C (centres undefined) | inactive | 
CC(C)(O)C(=O)Nc1ccc([N+](=O)[O-])c(C(F)(F)F)c1 | inactive | 54.9 µM (active)
CCOP(=S)(OCC)SCSC(C)(C)C | inactive | 
O=C(O)C(F)(F)C(F)(F)C(F)(F)C(F)(F)C(F)(F)C(F)(F)C(F)(F)C(F)(F)F | inactive | 150 µM (active) and 39.2 µM (active)
CC(c1ccc(O)cc1)(c1ccc(O)cc1)c1ccc(O)cc1 |  | 11.1 µM (active)
COc1ccc(O)c(C(C)(C)C)c1 |  | 100 µM (active)
Oc1ccc(C(c2ccc(O)cc2)(C(F)(F)F)C(F)(F)F)cc1 | inactive | 18.1 µM (active) and 17.3 µM (active) and 17.8 µM (active)
CCNc1nc(NC(C)C)nc(SC)n1 | inactive | 
O=S(=O)(O)C(F)(F)C(F)(F)C(F)(F)C(F)(F)C(F)(F)C(F)(F)F | inactive | 
ClC1=C(Cl)[C@]2(Cl)[C@@H]3[C@H]4C[C@H]([C@@H]5O[C@H]45)[C@@H]3[C@@]1(Cl)C2(Cl)Cl | inactive | 
CCCCCCCCOC(=O)c1ccccc1C(=O)OCCCCCCCC | inactive | 
Nc1ccc(-c2ccc(N)cc2)cc1 | inactive | 
